Results published in PubChem BioAssay AID1347419 (Sanford-Burnham Center for Chemical Genomics, 2020).
Out of some 99,000 compounds screened, about 820 (0.83%) were called active. What follows is part of a selection rich in actives, with near analogues and random picks from the rest. A number with no mark means an inactive call.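 The calls were made as follows: active = Z-score of -3 or lower, scaled per plate to the spread of control and sample wells; inactive = z-score above -3.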

Molecular target: Protein-tyrosine kinase 2-beta (Homo sapiens) (UniProt Q14289)
Test: antagonists of Pyk2 self-association, primary screen, Q293 cells, FERM NanoBiT luminescence, HTS (AID 1347419);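 also: the deposit names both 25 µM and 10 µM; negative z-score means lost luminescence so less FERM oligomerization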
Design: dose or concentration left out as unconfirmed
Details: stronger effect = lower value

Chain of Protein-tyrosine kinase 2-beta (Homo sapiens) (Q14289 whole entry, looked up): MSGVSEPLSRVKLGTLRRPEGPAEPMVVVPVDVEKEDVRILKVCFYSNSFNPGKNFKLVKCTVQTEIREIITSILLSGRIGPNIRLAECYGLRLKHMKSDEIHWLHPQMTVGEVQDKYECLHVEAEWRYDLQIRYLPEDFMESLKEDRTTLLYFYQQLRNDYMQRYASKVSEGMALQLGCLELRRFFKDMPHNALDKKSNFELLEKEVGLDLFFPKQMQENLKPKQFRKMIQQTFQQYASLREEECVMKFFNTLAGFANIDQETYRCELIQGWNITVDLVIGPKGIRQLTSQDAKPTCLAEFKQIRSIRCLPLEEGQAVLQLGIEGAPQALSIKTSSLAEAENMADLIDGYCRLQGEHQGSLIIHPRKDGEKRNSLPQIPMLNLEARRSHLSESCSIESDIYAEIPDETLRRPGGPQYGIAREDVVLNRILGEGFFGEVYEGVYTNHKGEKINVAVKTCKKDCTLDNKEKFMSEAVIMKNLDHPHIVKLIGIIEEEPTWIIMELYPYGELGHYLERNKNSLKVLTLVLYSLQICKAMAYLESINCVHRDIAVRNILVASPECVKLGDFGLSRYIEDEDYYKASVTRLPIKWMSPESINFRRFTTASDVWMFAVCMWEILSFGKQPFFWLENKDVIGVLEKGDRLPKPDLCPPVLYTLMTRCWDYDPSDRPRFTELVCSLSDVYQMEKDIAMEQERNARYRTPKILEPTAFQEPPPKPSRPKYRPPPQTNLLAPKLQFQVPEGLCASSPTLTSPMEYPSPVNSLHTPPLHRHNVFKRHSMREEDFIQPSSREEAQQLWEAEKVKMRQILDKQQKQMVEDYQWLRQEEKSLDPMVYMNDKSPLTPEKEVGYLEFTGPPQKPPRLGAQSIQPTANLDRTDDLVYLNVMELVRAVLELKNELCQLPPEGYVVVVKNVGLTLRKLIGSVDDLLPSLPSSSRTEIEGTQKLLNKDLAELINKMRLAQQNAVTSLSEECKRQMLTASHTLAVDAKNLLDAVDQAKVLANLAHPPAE

| Structure (SMILES) | z-score |
| --- | --- |
| CCC(=NCc1ccco1)c1c(O)n(Cc2ccccc2)c(=O)[nH]c1=O | -0.23 |
| CN(C)c1ccc(/C=C2\CC3C4CC=C5CC(O)CCC5(C)C4CCC3(C)C2=O)cc1 (stereo not given) | -0.08 |
| O=C(COC(=O)c1ccccc1)Nc1ccc(Cl)cc1C(=O)c1ccccc1 | 0.02 |
| CCC(=NCCc1ccccc1)c1c(O)n(C2CCCCC2)c(=O)[nH]c1=O | -3.36 (active) |
| CC(=O)c1c(O)n(C2CCCCCC2)c(=O)[nH]c1=O | 0.12 |
